In PubChem BioAssay AID651917 (Southern Research Specialized Biocontainment Screening …, 2012):
Measured potencies and affinities stand elsewhere. A number with no mark means an inactive call. How the calls were made is not given here.

Assay: VEEV TC-83 cytopathic effect inhibitors, confirmation, cell-based, TC-83 strain, set 8 (AID 651917)
Details: VEEV TC-83 infected cells; series mostly up to 25 µM; inhibition: at the top concentration

SMILES	inhibition
O=c1nc(Nc2ccc(OCc3ccccc3)cc2)sc2ncc([N+](=O)[O-])cc12	-1.13%
CCN1CCN(Cc2nc3ccc([N+](=O)[O-])cc3c(=O)n2Cc2ccccc2)CC1	-2% [at 50 µM]
Cc1cccc(C)c1Nc1nc(=O)c2cccnc2s1	-1.13%
CCN1CCN(Cc2nc3ccc(S(=O)(=O)O)cc3c(=O)n2-c2ccccc2)CC1	-0.9%
CN(C)c1cccc(-n2c(CN3CCNCC3)nc3ccc([N+](=O)[O-])cc3c2=O)c1	2.5%
CCN1CCN(Cc2nc3c([N+](=O)[O-])cccc3c(=O)n2-c2ccccc2)CC1	-3.57%
CCN1CCN(Cc2nc3ccc(-c4nn[nH]n4)cc3c(=O)n2-c2ccccc2)CC1	-1.1% [at 50 µM]
CCN1CCN(Cc2nc3ncccc3c(=O)n2-c2ccccc2)CC1	-1.77%
CCN1CCN(c2nc3ccc([N+](=O)[O-])cc3c(=O)n2-c2ccccc2)CC1	4.2%
O=c1nc(N2CCN(Cc3ccccc3)CC2)sc2ncccc12	-2.53%
CCN(CC)c1nc(=O)c2cccnc2s1	-1.73% [at 50 µM]
O=c1nc(NC2CCNCC2)sc2ncccc12	-6.83%
CCN1CCN(Cc2nc3ccc(C(=O)O)cc3c(=O)n2-c2ccccc2)CC1	-5.4%
CCN1CCN(CC2Nc3ccc([N+](=O)[O-])cc3C(=O)N2c2ccccc2F)CC1 (stereo not drawn)	7.2%
CCN1CCN(Cc2nc3ccc([N+](=O)[O-])cc3c(=O)n2C)CC1	2.33% [at 50 µM]
COc1ccccc1-n1c(CN2CCNCC2)nc2ccc([N+](=O)[O-])cc2c1=O	5.2%
CCN1CCN(Cc2nc3ccc(-c4cccnc4)cc3c(=O)n2-c2ccccc2)CC1	7.6%
O=c1nc(Nc2ccc(F)cc2)sc2ncccc12	-1.5%
CN(C)c1ccc(-n2c(CN3CCNCC3)nc3ccc([N+](=O)[O-])cc3c2=O)cc1	46.6%
O=c1nc(Nc2ccccc2OCc2ccccc2)sc2ncccc12	6.97%
O=c1nc(Nc2ccc(CCc3ccccc3)cc2)sc2ncccc12	-2.33% [at 50 µM]
O=C1CN(Cc2nc3ccc([N+](=O)[O-])cc3c(=O)n2-c2ccccc2F)CCN1	-1.4% [at 50 µM]
COc1ccc(Nc2nc(=O)c3cccnc3s2)cc1	-2.13% [at 50 µM]
